Measured values from PubChem BioAssay (NCATS).
Values without a mark were called inactive. Results filed as inconclusive are left out. Where a call stands in place of a potency, no number is given. Activity calls are given as the source filed them. Calls follow the shape of the dose curve; as a rule, active = well fitted inhibition curve with a large enough effect; inconclusive = small, poorly fitted or top-dose-only effect; inactive = flat fitted curve, though single readings scatter. Where a SMILES comes first, the peptide text is derived from it. The star is where a group is joined. AMC = Cc1cc(=O)oc2cc(N*)ccc12; Cbz = O=C(OCc1ccccc1)*

Experiments:
[1] = target: Glutathione peroxidase 1 (Homo sapiens) (UniProt P07203); assay: Primary qHTS Assay for Inhibitors of Recombinant Selenoprotein Glutathione Peroxidase 1 (GPX1) (AID 1845191); conditions: recombinant GPX1, GR-coupled NADPH fluorescence, 15 min; series mostly up to 27.7 µM; also: nearly all actives have a fitted effect of over 65% in size; also: potency is read from the fitted curve at half-maximal effect
Glutathione peroxidase 1 (Homo sapiens), sequence (P07203 whole entry, looked up): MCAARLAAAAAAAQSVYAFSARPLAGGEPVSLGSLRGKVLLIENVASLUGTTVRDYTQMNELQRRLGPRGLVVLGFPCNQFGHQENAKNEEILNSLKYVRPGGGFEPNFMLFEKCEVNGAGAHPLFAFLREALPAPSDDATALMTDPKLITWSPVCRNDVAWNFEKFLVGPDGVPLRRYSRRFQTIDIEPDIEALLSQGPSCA
How it was run: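 GR-coupled assay: compounds preincubated 30 min at room temperature with GPX1, then reaction started with CHP; final 10 nM GPX1, 1 mM GSH, 0.5 mM CHP, 0.5 mM NADPH, 100 nM GR, 0.01% BSA, pH 7.5 Tris buffer. NADPH fluorescence (340/450 nm) read at 0 and 15 min.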

[2] = target: Phospholipid hydroperoxide glutathione peroxidase GPX4 (Homo sapiens) (UniProt P36969); assay: Primary qHTS Assay for Inhibitors of Recombinant Selenoprotein Glutathione Peroxidase 4 (GPX4) (AID 1845192); conditions: recombinant GPX4, GR-coupled NADPH fluorescence, 15 min; series mostly up to 27.8 µM; also: nearly all actives have a fitted effect of over 65% in size; also: potency is read from the fitted curve at half-maximal effect
Phospholipid hydroperoxide glutathione peroxidase GPX4 (Homo sapiens), sequence (P36969 whole entry, looked up): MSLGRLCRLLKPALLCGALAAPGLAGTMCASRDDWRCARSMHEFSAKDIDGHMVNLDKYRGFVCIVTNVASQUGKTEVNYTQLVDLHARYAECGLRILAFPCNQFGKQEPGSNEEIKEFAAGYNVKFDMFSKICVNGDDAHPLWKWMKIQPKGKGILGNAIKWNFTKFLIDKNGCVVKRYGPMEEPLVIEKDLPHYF
How it was run: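 GR-coupled assay: recombinant GPX4 preincubated 30 min with compound at room temperature; final 200 nM GPX4, 1 mM GSH, 0.5 mM cumene hydroperoxide, 0.5 mM NADPH, 100 nM GR, 0.01% BSA, pH 7.5 Tris. NADPH fluorescence (340/450 nm) read at 0 and 15 min.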

[3] = target: Luciferin 4-monooxygenase (Photinus pyralis) (UniProt P08659); assay: Primary firefly luciferase (FLuc) qHTS assay for identification of artifact compounds. (AID 1845220); conditions: purified firefly luciferase, luminescence, 5 min; series mostly up to 54.1 µM; also: nearly all actives have a fitted effect of over 60% in size
How it was run: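 Enzymatic FLuc inhibition assay: compounds pre-exposed to luciferin/ATP (10 uM each) for 15 min, then purified P. pyralis enzyme at 10 nM added. Read-out: luminescence at 5 min.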

| Compound | Potency [1] | Potency [2] | Potency [3] | activity change, negative = inhibition [3] |
| --- | --- | --- | --- | --- |
| Cc1cc(=O)oc2cc(NC(=O)[C@H](CCC(=O)O)NC(=O)[C@H](CC(C)C)NC(=O)[C@H](CC(C)C)NC(=O)OCc3ccccc3)ccc12 (Cbz-Leu-Leu-Glu-{AMC}) | 22.7 µM (active) | 22.7 µM (active) | inactive | – |
| CO[C@H]1c2cc(C(C)C)c(O)c(O)c2[C@@]23CCCC(C)(C)C2[C@@H]1OC3=O (stereo not given in full) | inactive | inactive | inactive | – |
| NC1Nc2ccccc2C1(N)CC1NC(=O)C(Cc2ccccc2)NC(=O)C(Cc2ccccc2)NC1=O (stereo not given) | inactive | inactive | inactive | – |
| CC(=O)O[C@@H]1[C@H](OC(C)=O)C[C@@]2(C)C(CC[C@@H](C)[C@]23Cc2c(O)cc4c(c2O3)CN([C@@H](CCC(=O)O)C(=O)O)C4=O)C1(C)C (stereo not given in full) | inactive | inactive | inactive | – |
| CC1(C)CC[C@]2(C(=O)O)CC[C@]3(C)C(=CCC4[C@@]5(C)CC[C@H](O[C@@H]6O[C@H](C(=O)O)[C@@H](O)[C@H](O[C@@H]7O[C@H](CO)[C@H](O)[C@H](O)[C@H]7O)[C@H]6O[C@@H]6O[C@H](CO)[C@@H](O)[C@H](O)[C@H]6O)C(C)(C)C5CC[C@]43C)[C@@H]2C1 (stereo not given in full) | inactive | inactive | – | -14.9% [at 6.45 µM] |
| CC(C)[C@@H](C(=O)O)N1Cc2c(cc(O)c3c2O[C@]2(C3)[C@H](C)CCC3C(C)(C)[C@H](O)[C@H](O)C[C@@]32C)C1=O (stereo not given in full) | inactive | inactive | inactive | – |
| NC(Cc1c[nH]c2ccc(O)cc12)C(=O)O (stereo not given) | inactive | inactive | inactive | – |
| On1ncc(C2CCNCC2)c1-c1cccc(-c2ccccc2)c1 | inactive | inactive | inactive | – |
| COc1cccc(OC)c1-c1nc(C(=O)N[C@@H](CC(C)C)C(=O)O)cn1-c1ccnc2cc(Cl)ccc12 | inactive | inactive | inactive | – |
| CC(=O)OC/C(=C/C(=O)O)CC[C@@H]1C(CO)=CC[C@@H]2C(C)(C)CCC[C@@]12C | inactive | inactive | inactive | – |
| CCOc1ncc(S(=O)(=O)N2CCN(CC)CC2)cc1-c1nc2c(CC)n(CCOC)nc2c(=O)[nH]1 | inactive | inactive | inactive | – |
| CCC[C@H](N[C@@H](C)C(=O)N1[C@H](C(=O)O)C[C@@H]2CCCC[C@@H]21)C(=O)O | inactive | inactive | inactive | – |
| CN[C@H](CNC(=O)N1CCC[C@@H]([C@@H](OCCNC(=O)OC)c2cccc(Cl)c2)C1)C[C@H]1CCCOC1 | inactive | inactive | inactive | – |
| C=CCC1=C[C@]2(OC)[C@H](C)[C@@H](c3ccc(OC)c(OC)c3)O[C@]2(OC)CC1=O | inactive | inactive | inactive | – |
| CC1(C)CC[C@]2(C(=O)O)CC[C@]3(C)C(=CCC4[C@@]5(C)C(=O)C[C@H](O)[C@@](C)(CO)C5CC[C@]43C)[C@@H]2C1 (stereo not given in full) | inactive | inactive | inactive | – |
| CC1=CCC[C@@H]2[C@](CCc3ccoc3)(C(=O)O)[C@H](C)CC[C@@]12C | inactive | inactive | inactive | – |
| O=C(/C=C/c1ccc(O)c(O)c1)O[C@@H]1[C@@H](O)[C@H](OC2CCCCC2O)O[C@H](CO)[C@H]1O (stereo not given in full) | inactive | inactive | inactive | – |
| OC[C@H]1O[C@@H](OCc2ccccc2)[C@H](O[C@@H]2OC[C@@H](O)[C@H](O)[C@H]2O)[C@@H](O)[C@@H]1O | inactive | inactive | inactive | – |
| CCC(=O)OCC(=O)[C@@]1(OC(=O)CC)[C@@H](C)C[C@H]2[C@@H]3CCC4=CC(=O)C=C[C@]4(C)[C@@]3(F)[C@@H](O)C[C@@]21C | inactive | inactive | inactive | – |
| COc1ccc(C2(O)c3c(ccc4c3OC(C)(CCC=C(C)C)C=C4)NC(=O)C2OC)cc1 (stereo not given) | inactive | inactive | inactive | – |
| C=C1C[C@@]2(O)O[C@@]3(C[C@H]2C(C)C)[C@@H](C)CC[C@@H]13 | inactive | inactive | inactive | – |
| CC(=O)OC12CC(C)C(O)C1/C=C(/COC1OC(CO)C(O)C(O)C1O)CCC1C(/C=C(\C)C2=O)C1(C)C (stereo not given) | inactive | inactive | inactive | – |
| Cc1ccc(-c2c(-c3nn(C)c4ncnc(N5CC[C@H](N6CCCCC6)C5)c34)cnn2C)cc1 | inactive | inactive | inactive | – |
| Cc1ccc(Cl)cc1N(CC(=O)Nc1c(F)cccc1F)S(C)(=O)=O | inactive | inactive | inactive | – |
| COc1cc(O[C@@H]2O[C@H](CO[C@H]3OC[C@](O)(CO)[C@H]3O)[C@@H](O)[C@H](O)[C@H]2O)cc(OC)c1O | inactive | inactive | inactive | – |
